Experimental findings from PubChem BioAssay (NCI) are described below.

SMILES strings stand for the structures. Compounds without any hit were thinned out: in the full panel of roughly 79,000, 15% have a hit. Values without a mark were called inactive. Active and inactive are the calls of the source. Rule as the data show it: active = growth inhibition above about 70%; inactive = the rest.

A short description of test [1]: NCI Yeast Anticancer Drug Screen. Data for the rad50 strain (AID 155).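 Also: 0% = growth of vehicle-only cultures of the same strain.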 The conditions noted are these: S. cerevisiae rad50 strain growth inhibition; at 50.0 µM; stronger effect = higher value. A digest of the protocol: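 Growth of the mutant yeast was measured after compound exposure and referenced to vehicle-treated cultures.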
A short description of test [2]: NCI Yeast Anticancer Drug Screen. Data for the mec2-1 strain (AID 157). The conditions noted are these: S. cerevisiae mec2-1 strain, at 50.0 µM, stronger effect = higher value. In short, it runs like this: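 Growth inhibition is read against vehicle-treated controls after compound exposure of the mec2-1 yeast strain, which is defective in DNA damage repair or cell cycle control.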

Test [3] is described as follows: NCI Yeast Anticancer Drug Screen. Data for the sgs1 mgt1 strain (AID 161).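 Also: 0% = growth of cultures given vehicle only.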 The conditions noted are these: S. cerevisiae sgs1 mgt1 strain, at 50.0 µM, stronger effect = higher value. A digest of the protocol:
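This yeast growth screen uses a strain with defined DNA-repair lesions; compound-treated growth is compared with vehicle-treated growth.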

Test [4] in a line: NCI Yeast Anticancer Drug Screen. Data for the cln2 rad14 strain (AID 165).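 Also: 0% = growth equal to vehicle treated cultures.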 The following applies: S. cerevisiae cln2 rad14 strain, at 50.0 µM, stronger effect = higher value. A digest of the protocol: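 Growth inhibition, relative to vehicle-treated controls, is the read-out. The test organism is a yeast strain with defined genetic alterations, cln2 rad14.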
Test [5] can be described thus: NCI Yeast Anticancer Drug Screen. Data for the bub3 strain (AID 167). The following applies: S. cerevisiae bub3 mutant strain, at 50.0 µM, stronger effect = higher value. A digest of the protocol:
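Whole-cell yeast assay. The mutant strain was incubated with compounds, and growth inhibition was determined by comparison with vehicle-treated cells.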

Test [6] is described as follows: NCI Yeast Anticancer Drug Screen. Data for the mlh1 rad18 strain (AID 175). The conditions noted are these: S. cerevisiae mlh1 rad18 strain growth inhibition; at 50.0 µM; stronger effect = higher value. In short, it runs like this: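 Cells of a genetically altered yeast strain, deficient in DNA damage repair, were treated with compound. Their growth was then compared with that of vehicle-treated cultures to give inhibition.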

Consider `CCCC(O)C(C)C(C)O` (stereo not drawn), for which the growth inhibition in test [1] was -28.5%; in test [2], -16.1%; in test [3], -17.4%; in test [4], 25.1%; in test [5] it was -2.15%; in test [6], -8.75%.
`O=C1CSC(=S)N1N1C(=O)CSC1=S`: the growth inhibition is -24.8% in test [1]; -7.8% in test [2]; -21.5% in test [3]; -12.3% in test [4]; 5.55% in test [5]; -12.4% in test [6].
In the case of `O=[N+]([O-])c1cccc(CO)c1`, the growth inhibition in test [1] is -9.75%; in test [2], 17.1%; in test [3], -1.15%; in test [4], 8.6%; in test [5], -7.35%; in test [6], -5.7%.
Consider `O=C(NCCCl)c1ccc(F)cc1`, for which the growth inhibition is -21.2% in test [1]; -4.65% in test [2]; -12.4% in test [3]; 0.35% in test [4]; -6.95% in test [5]; -44.7% in test [6].
Turning to `OC1c2ccccc2-c2ccc(Cl)cc21` (stereo not drawn), the growth inhibition in test [1] was 23.8%; in test [2], 14.2%; in test [3], -7.15%; in test [4], -32.2%; in test [5], 4.15%; in test [6], 14.9%.
Take `Cc1c(-c2ccc(Cl)cc2)n[nH]c1-c1[nH]nc(-c2ccc(Cl)cc2)c1C`: the growth inhibition in test [1] was -2.3%; in test [2], -1.95%; in test [3], -26.1%; in test [4], 3.75%; in test [5], -11.4%; in test [6] it was -1.9%.
For `c1ccc(N/N=C2/CSCc3ccccc32)cc1`, the growth inhibition was 93.2% (active) in test [1]; 68.8% in test [2]; 91.5% (active) in test [3]; 74.2% (active) in test [4]; 80.8% (active) in test [5]; 94.4% (active) in test [6].
On to `O=C1c2ccccc2-c2nc(-c3cccnc3)cc3c2c1nc1ccccc13`, for which the growth inhibition in test [1] is 32.7%; in test [2], 24.4%; in test [3], 34.4%; in test [4], 23%; in test [5], 24.7%; in test [6] it was 39%.
For `COc1cccc(NC(=S)Nn2c(C)nc3ccccc3c2=O)c1`, the growth inhibition in test [1] was -25.2%; in test [2], -14%; in test [3] it was -17.1%; in test [4], 0.25%; in test [5], -11.3%; in test [6], -28.6%.
`O=C(c1ccncc1)c1c(Cc2ccccc2)ccc2ccccc12`: the growth inhibition is -0.3% in test [1]; -0.65% in test [2]; -9.25% in test [3]; -4% in test [4]; 5.45% in test [5]; -1.35% in test [6].
With `CCN(CC)CCN1C(=O)N(CCN(CC)CC)C(=O)C(CC)(CC)C1=O`, the growth inhibition in test [1] was 13.9%; in test [2], -2.15%; in test [3] it was 12.5%; in test [4] it was 22.9%; in test [5], -1.65%; in test [6], 34.1%.
Take `OC(Cc1ccc2ccccc2n1)(C(F)(F)Cl)C(F)(F)Cl`: the growth inhibition was -39% in test [1]; -55.2% in test [2]; -10.7% in test [3]; -9.7% in test [4]; -4.45% in test [5]; -31.1% in test [6].
As to `COC(OC)C1OC(C)(C)OC1C(OS(=O)(=O)c1ccc(C)cc1)C1COC(C)(C)O1` (stereo not drawn), the growth inhibition in test [1] was -14.7%; in test [2], -7.8%; in test [3], 6.45%; in test [4], 1.95%; in test [5] it was 1.6%; in test [6] it was 12.7%.
For the molecule `CSC(=S)Nc1cc(C)cc(C)n1`, the growth inhibition in test [1] was 29.8%; in test [2], 17.7%; in test [3] it was 62.1%; in test [4], 38%; in test [5], 42.8%; in test [6], 60.8%.
Take `Cc1[nH]n(-c2ccccc2)c(=O)c1/C=N\C(N)=S`: the growth inhibition is -37% in test [1]; -37.9% in test [2]; -34.1% in test [3]; -50.9% in test [4]; -48% in test [5]; -25.1% in test [6].
As to `CCNCc1cc(Nc2nc(NC3CCC(N(C)C)CC3)c3ccccc3n2)ccc1OC` (stereo not drawn), the growth inhibition was 2.4% in test [1]; 7% in test [2]; -5.8% in test [3]; 28.3% in test [4]; 3.45% in test [5]; 9% in test [6].
As for `C[C@H](OCc1ccccc1)C(=O)N1CCS(=O)(=O)N2CCC[C@@H]2C1=O`, the growth inhibition is 5.05% in test [1]; -19.1% in test [2]; -18.2% in test [3]; 19.4% in test [4]; -5.9% in test [5]; -17.9% in test [6].
As to `Cc1cc(Cl)c2c(C)ccc(C)c2n1`, the growth inhibition is -4.25% in test [1]; -31.9% in test [2]; 9.85% in test [3]; 5.7% in test [4]; 4% in test [5]; 8.95% in test [6].
Consider `CCCC(C)C(=O)OC1CCCCC1` (stereo not drawn), for which the growth inhibition in test [1] is 9.35%; in test [2], 1.3%; in test [3], -0.85%; in test [4] it was -21.4%; in test [5], 7.6%; in test [6], 3%.
For `COC(=O)c1ccccc1NC(=O)Nc1ccccc1`, the growth inhibition in test [1] is 3.1%; in test [2], 9.35%; in test [3], 3.25%; in test [4], -14.9%; in test [5] it was 4.25%; in test [6], 8.35%.
Consider `C/C(=N\NC(=S)N1CCC(C2CCN(C(=S)N/N=C(\C)c3ccccn3)CC2)CC1)c1ccccn1`, for which the growth inhibition is 32.4% in test [1]; 15.5% in test [2]; 60.1% in test [3]; 45.2% in test [4]; 63.9% in test [5]; -27.4% in test [6].
Consider `CC(C)N(CCCCO)C(C)C`, for which the growth inhibition in test [1] is -0.75%; in test [2], -0.3%; in test [3], 14.2%; in test [4], 0.05%; in test [5] it was 2.7%; in test [6] it was 3.3%.
On to `CSC(=NCc1ccccc1)Nc1c(C)cccc1C`, for which the growth inhibition was 13.4% in test [1]; 4.45% in test [2]; 6.75% in test [3]; 8.1% in test [4]; 28.1% in test [5]; 17.1% in test [6].
On to `Cn1ncc2c(NCc3ccccc3)ncnc21`, for which the growth inhibition in test [1] was 13.2%; in test [2], 3.15%; in test [3] it was 23.1%; in test [4] it was -44%; in test [5] it was 2.7%; in test [6], 0.5%.
As to `CSC1C(OC(=O)c2ccccc2)C(COC(=O)c2ccccc2)OC1n1cnc2ncnc(NC(=O)c3ccccc3)c21` (stereo not drawn), the growth inhibition was 45.4% in test [1]; 20.4% in test [2]; 34.6% in test [3]; 29.4% in test [4]; 6.45% in test [5]; 38.8% in test [6].
On to `Cc1cc(N=Nc2ccc(C(=O)Nc3ccc4cc(S(=O)(=O)O)ccc4c3)cc2)c(N)c(N=Nc2ccc(N=Nc3ccc(O)c(C(=O)O)c3)cc2)c1N`, for which the growth inhibition was 8.2% in test [1]; 29.6% in test [2]; 53.8% in test [3]; -21.9% in test [4]; -11.3% in test [5]; 44.6% in test [6].
With `COC(=O)NC(c1ccccc1)C(C)I` (stereo not drawn), the growth inhibition is 7.3% in test [1]; -0.6% in test [2]; -2.85% in test [3]; -9.65% in test [4]; 3.25% in test [5]; 12.3% in test [6].
Consider `CCn1c2ccc(N(C)C)cc2c2cc(N(C)C)ccc21`, for which the growth inhibition in test [1] is -25.4%; in test [2], -38.5%; in test [3], -24.1%; in test [4], -38.8%; in test [5], -18.5%; in test [6], -52.4%.
For `COc1ccccc1NC(=O)CCl`, the growth inhibition in test [1] is 17.8%; in test [2], 24.9%; in test [3], 24.4%; in test [4], 18.8%; in test [5] it was 28.5%; in test [6] it was 36.2%.
Regarding `Cc1[nH]nc2c1NC(=O)OC2`, the growth inhibition in test [1] was -3.1%; in test [2], -1.1%; in test [3], 1.5%; in test [4], -23.4%; in test [5], -8.15%; in test [6], 2.45%.
As to `O=C(c1ccccc1)c1ccccc1-c1nc2ccccc2c(=O)o1`, the growth inhibition in test [1] was 11.8%; in test [2], -6.65%; in test [3], 1.65%; in test [4] it was 29.9%; in test [5], 30.8%; in test [6], -0.8%.
Take `COC(=O)c1ccccc1N=NNc1ccc(C(F)(F)F)c([N+](=O)[O-])c1`: the growth inhibition was -10.4% in test [1]; -1.85% in test [2]; 16.1% in test [3]; -2.35% in test [4]; 9.95% in test [5]; -11.7% in test [6].
Turning to `Cc1nc2[nH]cc(-c3ccccc3)c2c(=N)n1-c1ccc(F)cc1`, the growth inhibition was -7.45% in test [1]; 0.8% in test [2]; -11.2% in test [3]; -23.1% in test [4]; -7.6% in test [5]; 0.55% in test [6].
Take `O=[N+]([O-])c1ccc(/C=N\NC(=S)Nc2ccc3cn[nH]c3c2)cc1`: the growth inhibition in test [1] is 19.9%; in test [2], 14.6%; in test [3], 7.6%; in test [4] it was -1.7%; in test [5] it was 17.4%; in test [6] it was -9.65%.
`CS/C(=C\c1ccc(C(=O)c2ccc(C)cc2)n1C)S(C)=O` (stereo not drawn): the growth inhibition is 16.6% in test [1]; 15.2% in test [2]; 42.4% in test [3]; 11.1% in test [4]; -0.7% in test [5]; 35.5% in test [6].
As to `NC(=O)c1ccc(Cl)c([N+](=O)[O-])c1`, the growth inhibition was 8.2% in test [1]; 2.85% in test [2]; -7.3% in test [3]; 6.45% in test [4]; -31.3% in test [5]; 2.15% in test [6].
On to `CC(C)(C)c1ccc(O)c(C(O)c2cccnc2)c1` (stereo not drawn), for which the growth inhibition was 18.7% in test [1]; 16.6% in test [2]; 16.5% in test [3]; 13.9% in test [4]; 29.8% in test [5]; 39.2% in test [6].
Turning to `N#Cc1ccc(OC(=O)Nc2ccccc2C(F)(F)F)cc1`, the growth inhibition in test [1] is 2.4%; in test [2], -18.9%; in test [3] it was -5.2%; in test [4], -2.1%; in test [5], -14.9%; in test [6], -0.85%.
